Assay [1] is described as follows: CCTE_Shafer_MEA_dev_per_burst_interspike_interval: CCTE's Neural Network Formation Assay for Burst Interspike Interval, Shafer Lab (AID 2284044).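 Further: mean spike spacing inside bursts as AUC over recordings on days 5 7 9 12.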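 On AC50: potency for a decrease of within-burst interspike interval below DMSO level.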 In outline:
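Mean interspike interval within single-electrode bursts, averaged over bursting electrodes, from rat cortical cultures on MEA plates recorded on days 5, 7, 9 and 12. Continuous compound exposure from plating; trapezoidal AUC fitted downward relative to DMSO.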

The nature of assay [2]: CCTE_Shafer_MEA_dev_burst_duration_mean: CCTE's Neural Network Formation Assay for Mean Burst Duration, Shafer Lab (AID 2284045). Summed up:
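Primary rat cortical neurons on 48-well 16-electrode MEA plates, exposed from day 0 with renewal at DIV 5 and 9; spontaneous activity recorded on days 5, 7, 9, 12. Well-mean burst duration across bursting electrodes, collapsed as trapezoidal AUC; DMSO baseline.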

Assay [3] can be described thus: CCTE_Shafer_MEA_dev_interburst_interval_mean: CCTE's Neural Network Formation Assay for Mean Interburst Interval, Shafer Lab (AID 2284046).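 Further: well-mean interburst interval of bursting electrodes as AUC over four recording days; curve fitted for decrease in interburst interval relative to DMSO.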 In outline:
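Primary rat cortical neurons on PEI-coated 48-well MEA plates (laminin added with cells at plating) (16 electrodes/well), exposed from plating day 0 with renewal at DIV 5 and 9. Mean inter-burst interval averaged over bursting electrodes, AUC across days 5, 7, 9, 12; DMSO baseline.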

Assay [4] is described as follows: CCTE_Shafer_MEA_dev_inter_network_spike_interval_mean: CCTE's Neural Network Formation Assay for Mean Inter-network Spike Interval, Shafer Lab (AID 2284047).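 On AC50: potency for a decrease in mean inter-network spike interval below DMSO.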 In outline:
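Mean time between consecutive network-spike peaks, recorded extracellularly (adaptive spike detection) on DIV 5, 7, 9 and 12, summarized as trapezoidal AUC. Rat cortical cultures on MEAs dosed continuously days 0–12, re-dosed at feeds; loss-of-signal fit relative to DMSO.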

Assay [5] is described as follows: CCTE_Shafer_MEA_dev_network_spike_number: CCTE's Neural Network Formation Assay for Number of Network Spikes, Shafer Lab (AID 2284048).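 Further: synchronized bursts across electrodes counted on days 5 7 9 12 and integrated as AUC.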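 On AC50: fit as a loss of signal meaning fewer network spikes than DMSO.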 In outline:
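Primary rat cortical neurons on PEI/laminin 48-well MEA plates, dosed from plating day 0 for 12 days, renewed at DIV 5 and 9. Network spike counts recorded DIV 5, 7, 9, 12, collapsed as trapezoidal AUC; DMSO baseline.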

Assay [6] in a line: CCTE_Shafer_MEA_dev_network_spike_peak: CCTE's Neural Network Formation Assay for Mean Number of Electrodes in Network Spike, Shafer Lab (AID 2284049).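 On AC50: fitted for loss of signal meaning fewer electrodes in network spikes than DMSO.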 Summed up: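 Network-spike peak electrode count from recordings on days 5, 7, 9 and 12 was combined as trapezoidal area under the curve. Rat cortical cultures were treated continuously from plating, with compound renewed at each feed (DIV 5, 9); fits versus DMSO.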

The nature of assay [7]: CCTE_Shafer_MEA_dev_spike_duration_mean: CCTE's Neural Network Formation Assay for Mean Spike Duration, Shafer Lab (AID 2284051).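 On AC50: potency for a decrease in mean network spike duration versus DMSO.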 Summed up: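 Spontaneous activity was recorded on days 5, 7, 9 and 12 from rat cortical cultures grown on microelectrode arrays and dosed continuously from day 0, with media and compound renewed after the DIV 5 and 9 recordings. Network-spike duration was collapsed by area under the curve.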

The nature of assay [8]: CCTE_Shafer_MEA_dev_network_spike_duration_std: CCTE's Neural Network Formation Assay for Standard Deviation of Network Spike Duration, Shafer Lab (AID 2284052).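 Further: hits are decreases in network spike duration SD versus DMSO vehicle.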 In outline: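 Network spike duration variability was collapsed across recordings on days 5, 7, 9 and 12 by trapezoidal area-under-curve and fitted downward against DMSO. Cultures were rat cortical neurons on PEI-coated MEA plates, dosed continuously from plating, refed with compound DIV 5/9.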

Assay [9] can be described thus: CCTE_Shafer_MEA_dev_per_network_spike_spike_number_mean: CCTE's Neural Network Formation Assay for Mean Number of Spikes in a Network Spike, Shafer Lab (AID 2284053).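 On AC50: fitted as decrease in spikes per network spike relative to DMSO.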 Summed up: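 Mean spike count within each network spike, taken in a 0.05 s window at its peak, was recorded on days 5, 7, 9 and 12 and integrated as trapezoidal area under the curve. Rat cortical cultures on MEA plates received continuous compound from day 0, refreshed at medium changes on DIV 5 and 9.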

The nature of assay [10]: CCTE_Shafer_MEA_dev_per_network_spike_spike_percent: CCTE's Neural Network Formation Assay for Percent of Spikes in a Network Spike, Shafer Lab (AID 2284054). In outline: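 Rat primary cortical neurons were grown on 48-well MEA plates (16 electrodes/well), exposed from plating day 0 through day 12, with treatment renewed on DIV 5 and 9. Percent of spikes within 0.05 s network-spike peaks was measured, summarised as AUC across days 5, 7, 9, 12.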

A short description of assay [11]: CCTE_Shafer_MEA_acute_AB: CCTE's Alamar Blue Assay for Cytotoxicity in the Neural Acute Assay, Shafer Lab (AID 2284069; active means hit-call score of the fitted dose curve at least 0.9, where 1 is the maximum;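 further: active compounds lower the viability signal compared with DMSO wells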). In outline:
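Resazurin reduction (CellTiter Blue, 1:6 in fresh medium) read at ex 544/em 590 nm marks viability loss relative to DMSO. Cells: primary rat cortical neuron networks on microelectrode arrays, treated after baseline recording at 13 or 15 days in vitro.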

Assay [12] is described as follows: CCTE_Shafer_MEA_dev_AB: CCTE's Alamar Blue Assay for Cytotoxicity in the Neural Network Formation Assay, Shafer Lab (AID 2284083; active means hit-call score of the fitted dose curve at least 0.9, where 1 is the maximum;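 further: resazurin reduction fluorescence as viability of cultured neurons; twelve days of exposure from plating with re-dosing on DIV 5 and 9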). Summed up: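 Resazurin fluorescence, relative to DMSO, gauges viability after twelve days of exposure that began at plating of rat cortical neurons (1.5 x 10^5 cells/well, 48-well MEA); treatment renewed with full medium exchange on DIV 5 and 9.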

A short description of assay [13]: CCTE_Shafer_MEA_acute_LDH: CCTE's Lactate Dehydrogenase Assay for Cytotoxicity in the Neural Acute Assay, Shafer Lab (AID 2284086; active means hit-call score of the fitted dose curve at least 0.9, where 1 is the maximum;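 further: active means LDH release rises above DMSO vehicle level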). Summed up:
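Released lactate dehydrogenase, read at 490 nm, indicated cytotoxicity after acute 40-min compound treatment of rat cortical neuron networks grown on 48-well MEA plates.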

Assay [14] in a line: CCTE_Shafer_MEA_dev_mutual_information_norm: CCTE's Neural Network Formation Assay for Mutual Information Normalization, Shafer Lab (AID 2284091).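 On AC50: mutual information between electrodes summarised as area under curve across four recording days; potency is for a decrease in mutual information relative to DMSO.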 Summed up: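 Primary rat cortical neurons on PEI-coated 48-well MEA plates, 1.5 x 10^5 cells/well, exposed from day 0 through day 12 with re-dosing at DIV 5 and 9. Mutual information between electrodes recorded days 5, 7, 9, 12; trapezoidal AUC, loss-of-signal fit versus DMSO.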

A short description of assay [15]: CCTE_Shafer_MEA_dev_correlation_coefficient_mean: CCTE's Neural Network Formation Assay for Mean Correlation Coefficient, Shafer Lab (AID 2284093).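 On AC50: well mean pairwise spike train correlation integrated as AUC over recording days 5 to 12; potency fitted for loss of correlation relative to DMSO vehicle wells.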 Summed up: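 Primary rat cortical neurons on PEI-coated 48-well MEA plates (16 electrodes/well) were exposed from plating day 0 through DIV12, with compound renewed at DIV5 and 9. Pairwise spike correlations were averaged per well; trapezoidal AUC across DIV5, 7, 9, 12.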

Assay [16] in a line: CCTE_Shafer_MEA_dev_LDH: CCTE's Lactate Dehydrogenase Assay for Cytotoxicity in the Neural Network Formation Assay, Shafer Lab (AID 2284068; active means hit-call score of the fitted dose curve at least 0.9, where 1 is the maximum;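 further: exposure for twelve days from plating with re-dosing on DIV 5 and 9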). In outline:
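Primary rat cortical neurons were cultured on PEI-coated MEA plates and exposed from plating through day 12, with compound renewed at medium changes on DIV 5 and 9. LDH activity was read spectrophotometrically; loss of signal versus DMSO indicates reduced viability.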

A further assay concerns DIO2 (gene 1734). Nature of the assay: CCTE_GLTED_hDIO2: CCTE's human Deiodinase 2 (DIO2) Inhibition Assay, Great Lakes Toxicology and Ecology Division (GLTED) Lab (AID 2284050; active means hit-call score of the fitted dose curve at least 0.9, where 1 is the maximum). In outline: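 In this cell-free test, chemicals are exposed to human deiodinase type 2 for 3 hours. Released iodide is determined spectrophotometrically via the Sandell-Kolthoff method, and signal loss relative to DMSO is fitted.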

For the next assay, the system named is DIO3 (gene 1735). Nature of the assay: CCTE_GLTED_hDIO3: CCTE's human Deiodinase 3 (DIO3) Inhibition Assay, Great Lakes Toxicology and Ecology Division (GLTED) Lab (AID 2284055; active means hit-call score of the fitted dose curve at least 0.9, where 1 is the maximum;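 further: potency is for inhibition seen as loss of released iodide signal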). Summed up: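 Enzyme activity is tracked as iodide release from substrate by recombinant human DIO3 over 3 h with chemical present. A second Sandell-Kolthoff step converts iodide to an absorbance signal, fitted relative to DMSO.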

Several values for one entry are separate records, joined by “and”; a condition that tells them apart may be missing. Equal entries are not always repeated. Results filed as inconclusive are left out. Activity calls are given as the source filed them. How the source made its calls, unless noted: active means hit-call score of the fitted dose curve at least 0.9, where 1 is the maximum; inactive means score below 0.9.

On to `CCCCOC(=O)c1ccccc1C(=O)OCc1ccccc1`, for which the compound was classed as inactive in assay [1], in assay [2], in assay [3], in assay [4], in assay [5] and in [8]. Besides, the compound was called inactive in assay [9], in [10], in assay [11], in assay [12], in assay [13] and in assay [14]. In [15], the outcome was inactive. In addition, the AC50 was 15.2 µM (active) in assay [6] and 13.6 µM (active) in assay [7].
Take `ClC1=C(Cl)C2(Cl)C3C(Cl)C=CC3C1(Cl)C2(Cl)Cl` (centres undefined): the compound was classed as inactive in assay [1], in assay [2], in [4], in [5], in [11] and in assay [13]. Further, the AC50 was 2.32 µM (active) in [3]; 4.19 µM (active) in assay [6]; 4.2 µM (active) in [7]; 744 nM (active) in [8]; 2.98 µM (active) in assay [9]; 1.4 µM (active) in [10]. For the same compound, the AC50 in assay [16] was 2.98 µM (active); in assay [12] it was 937 nM (active); in [14] it was 1.52 µM (active); in assay [15], 1.97 µM (active).
For the compound `CC(C)(C)C(O)(CCc1ccc(Cl)cc1)Cn1cncn1` (centres undefined), the compound was classed as inactive in assay [1], in assay [2], in assay [3], in assay [4], in assay [8] and in assay [10]. In addition, the call in assay [16], in assay [11], in assay [12] and in assay [13] was inactive. Besides, the concentration at half-maximal activity (AC50) was 801 nM (active) in assay [5]; 15 µM (active) in [6]; 15 µM (active) in assay [7]; 15 µM (active) in assay [9]; 2.24 µM (active) in [14]; 15 µM (active) in assay [15].
As for `OCCOCCO`, the call in [1], in assay [2], in [3], in [5], in assay [6] and in assay [7] was inactive. Moreover, the outcome in [8], in assay [9], in assay [10], in assay [14] and in assay [15] was inactive. The AC50 in assay [4] was 24.5 µM (active).
In the case of `Cc1ccc(N)c(N)c1`, the compound was classed as inactive in [11] and in [13].
As to `CN(C)[C@@H]1C(=O)C(C(N)=O)=C(O)[C@@]2(O)C(=O)C3=C(O)c4c(O)cccc4[C@@](C)(O)[C@H]3C[C@@H]12`, the call in assay [1], in assay [2], in assay [3], in assay [4], in [5] and in [6] was inactive. Further, the compound was called inactive (in the assay on DIO2 (gene 1734); in assay [7]; in [8]; in [9]; in assay [10]; in assay [16]). Also, the compound was called inactive in assay [12], in assay [14] and in [15]. For the same compound, the AC50 in the assay on DIO3 (gene 1735) is 79.8 µM (active).
As for `O=[N+]([O-])C(Br)(CO)CO`, the AC50 in assay [11] is 26.9 µM (active).
Take `Clc1ccc(C(c2ccc(Cl)cc2)C(Cl)(Cl)Cl)cc1`: the AC50 in assay [1] was 7.74 µM (active) and 9.33 µM (active); in [3], 7.67 µM (active) and 9 µM (active); in [5] it was 2.58 µM (active) and 2.86 µM (active); in [6], 3.55 µM (active) and 6.68 µM (active); in [7], 2.62 µM (active) and 8.54 µM (active); in assay [8], 1.98 µM (active) and 8.91 µM (active). For the same compound, the AC50 in assay [9] is 6.95 µM (active) and 5.75 µM (active); in assay [10], 3.02 µM (active) and 4.15 µM (active); in assay [16] it was 4.07 µM (active) and 6.5 µM (active); in [12], 3.88 µM (active) and 8.94 µM (active); in assay [14], 971 nM (active) and 2.52 µM (active); in assay [15] it was 3 µM (active) and 4.07 µM (active). The outcome in [2], in assay [4], in assay [11] and in assay [13] was inactive.
